Screening data as filed in PubChem.
In the library only some 5.9% were active in any assay of this set; here they are far more common.
HEK293 tox: qHTS of GLP-1 Receptor Inverse Agonists: Cytotox Screen; AID 624418, 2012; HEK293 cAMP-luciferase reporter cells, luminescence, 24 h; Potency, µM (doses to about 38.3 µM), without a hit: at the top dose activity change, negative = inhibition, usual class: inhibitors; 0.13% of 410,000 active;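 further: loss of luciferase light is scored as toxicity; on the % scale 0 is the no-effect control and ±100 the full control effect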
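Quantitative HTS format, 1536 wells, 200 cells/uL seeded. Compounds: 23 nL, 24 h, 37 °C. Detection: luciferase reagent, luminescence at 12 min RT; decreased signal taken as cytotoxic.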
RORgamma inh: qHTS for inhibitors of ROR gamma transcriptional activity. Nuclear receptor ROR-gamma (Mus musculus), P51450. Drosophila S2 Gal4-RORgamma UAS-luciferase reporter, 20 h. Potency, µM (titrated, usually from 53.6 µM), inactives show top-dose activity change, negative = inhibition, actives largely listed as inhibitors. 5.4% of 310,000 active. AID 2551, 2010; further: on the % scale 0 is the no-effect control and ±100 the full control effect; nearly all actives have a fitted effect of over 60% in size
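Luciferase reporter read in Schneider cells carrying Gal4-RORγ (mouse) and UAS-Photinus luciferase; cells given compound 1 h before 700 uM copper sulfate induction, then incubated 20 h at ambient temperature.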
GLP-1R inv ag: qHTS of GLP-1 Receptor Inverse Agonists (Inhibition Mode); Glucagon-like peptide 1 receptor (Homo sapiens), P43220; HEK293 GLP-1R CRE-luciferase, luminescence, 24 h; GLP-1R form is constitutively active; Potency, µM (highest dose often 38.3 µM), without a hit: at the highest dose activity change, negative = inhibition, actives largely listed as inhibitors; 1.6% of 410,000 active; AID 624417, 2012; further: on the % scale 0 is the no-effect control and ±100 the full control effect; nearly all actives have a fitted effect of over 55% in size
Target sequence (P43220 whole entry, looked up): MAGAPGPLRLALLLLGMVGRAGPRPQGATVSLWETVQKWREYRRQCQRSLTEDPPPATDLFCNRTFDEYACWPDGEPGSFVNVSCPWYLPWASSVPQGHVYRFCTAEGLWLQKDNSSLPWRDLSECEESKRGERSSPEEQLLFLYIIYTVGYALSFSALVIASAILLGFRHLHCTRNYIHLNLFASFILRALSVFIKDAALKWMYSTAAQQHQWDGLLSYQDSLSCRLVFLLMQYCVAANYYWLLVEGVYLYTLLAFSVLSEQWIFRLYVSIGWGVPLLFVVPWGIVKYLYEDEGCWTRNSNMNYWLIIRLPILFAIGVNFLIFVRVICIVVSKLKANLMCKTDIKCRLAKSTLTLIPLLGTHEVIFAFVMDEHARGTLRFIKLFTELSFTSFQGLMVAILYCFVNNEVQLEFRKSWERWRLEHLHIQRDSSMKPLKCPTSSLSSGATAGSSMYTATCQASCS
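GLP-1R inverse agonism mode: basal reporter luminescence in engineered HEK293 cells measured after one day of compound exposure at 37 deg C, with a 12 min room-temperature detection step.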
Gal4-VP16 FLuc: VP16 counterscreen qHTS for inhibitors of ROR gamma transcriptional activity | Drosophila S2 Gal4-VP16 UAS-luciferase, luminescence, 20 h | Potency, µM (series often up to 53.6 µM), for the others: top-dose activity, negative = inhibition, most hits filed as inhibitors | 3.5% of 310,000 active | AID 2546, 2010;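 further: Gal4-VP16 expression switched on by copper sulfate through the metallothionein promoter; on the % scale 0 is the no-effect control and ±100 the full control effect; nearly all actives have a fitted effect of over 50% in size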
GLP-1R agonist: qHTS of GLP-1 Receptor Agonists | Glucagon-like peptide 1 receptor (Homo sapiens), P43220 | HEK293 GLP-1R CRE-luciferase, luminescence, 4-6 h; cells express a hypersensitive GLP-1R form | Potency, µM (doses to about 45.6 µM), for the others: at the highest dose activation, most hits filed as activators | 0.007% of 380,000 active | AID 624172, 2012; further: % of control where 0% means no effect
* hit, by the source's call; ? = inconclusive; . = no result given; ! = a repeat was not active; [ ] = another dose, or the depositor's remark. The call rests on the fitted dose curve; in most records, active means well fitted curve in the direction sought with a large enough effect; inconclusive means small, poorly fitted or top-dose-only effect, or another doubt; inactive means no such curve, though single readings can be large; an effect the other way counts as inactive or inconclusive. Potency means the concentration at half of the fitted maximal effect.

SMILES	HEK293 tox	RORgamma inh	GLP-1R inv ag	Gal4-VP16 FLuc	GLP-1R agonist
CCOc1cccc(/C=C/c2ccc3cccc(O)c3n2)c1OC	11%	2.8µM*	?	13µM*	21%
O=c1c(-c2ccc(F)cc2)nc2cncnc2n1Cc1ccc(F)cc1	.	11%	.	-7%	.
CCOC(=O)C1CCCN(c2c(C(=O)c3ccccc3)cnc3ccc(F)cc23)C1 (configuration not stated)	5%	.	-16%	.	.
COc1ccccc1-c1n[nH]c(=S)n1Cc1ccccc1	-8%	?	?	?	-6%
O=C1CCCc2ccccc2N1Cc1ccccc1Cl	13%	4%	?	-4%	53%
C/C(=N\NC(=O)c1cc(Br)ccc1O)c1cccs1	-5%	10µM*	?	?	8%
CCOC(=O)CCN1C(=O)[C@H]2[C@H]3[C@H](O)[C@H](O)C/C(=N/OC/C=C(\C)CCC=C(C)C)[C@@H]3CC[C@@H]2C1=O	.	11%[10 µM]	.	-8%[10 µM]	.
CS/C(N)=N/N=C/c1cc(C)ccc1O	?	0.32µM*	?	5µM*	5%
O=C(N/N=C/c1ccc(N2CCCCC2)o1)c1ccccc1[N+](=O)[O-]	-18%	?	13%	8.9µM*	-17%
CN(/N=C\c1ccc(O)c(O)c1)c1nc(-c2ccccc2)cc(-c2ccccc2)n1	?	2.5µM*	?	3.2µM*	3%
O=C(CCc1ccccc1)NC(=S)Nc1ccccc1Br	?	3.5µM*	?	?	0%
N#Cc1ccccc1NC(=S)Nc1ccc(F)cc1	7%	18µM*	20%	20µM*	5%
O=C(NNc1ccc([N+](=O)[O-])cc1)c1ccccc1F	?	12%	?	-4%[10 µM]	-1%
Cc1ccc(-n2ncc3c(N4CCN(CCO)CC4)ncnc32)cc1Cl	1%	.	-22%	.	.
CSCC[C@H](N)C(=O)N[C@@H](C)C(=O)NCC(=O)N[C@@H](CCCN=C(N)N)C(=O)N[C@@H](CO)C(=O)NCC(=O)N[C@@H](CC(=O)O)C(=O)N[C@@H](CO)C(=O)N[C@@H](CC(=O)O)C(=O)N[C@@H](CCC(=O)O)C(=O)N[C@@H](CC(=O)O)C(=O)N[C@@H](CC(C)C)C(=O)N[C@@H](CC(C)C)C(=O)N[C@@H](CCCCN)C(=O)N[C@@H](C)C(=O)N[C@H](C(=O)O)C(C)C	.	0%	.	-1%	.
O=C(NC(=S)Nc1cccc(Cl)c1N1CCOCC1)c1cccs1	-3%	3.2µM*	?	18µM*	12%
Cc1ccc(CNC(=O)C(Cc2ccccc2)NS(=O)(=O)c2ccc(Br)s2)cc1 (configuration not stated)	-10%	?	10µM*	4%	7%
COc1ccc2cc3cc(C(=O)N4CC(C)CC(C)C4)oc3nc2c1 (configuration not stated)	-7%	?	?	2%	8%
C/C(=N\NC(=O)c1cc(C)[nH]n1)c1cccs1	9%	13µM*	?	10µM*	-2%
Cc1ccc(-c2nonc2NC(=O)c2ccc(F)cc2)cc1C	0%	.	-14%	.	.
CCOC(=O)c1ccc(-n2c(C)ccc2C)cc1	-26%	14%	17%	6%	0%
COc1cccc(C2C(C#N)=C(N)OC3=C2C(=O)CC(c2ccco2)C3)c1OCc1ccc(F)cc1 (configuration not stated)	8%	?	?	-8%	1%
COC1=CC(=O)C(O)=C/C1=C\C=C\c1ccccc1	.	-95%	.	13µM*	.
C/C=C\C1=C(CO)C(=O)C2O[C@]2(CC=C(C)C)C1=O (some centres not stated)	.	8%[10 µM]	.	-3%[10 µM]	.
Clc1ccc(Cn2c(CN3CCCC3)nc3ccccc32)cc1	.	2µM*!	.	7.1µM*	-1%[19.8 µM]
SMILES	HEK293 tox	RORgamma inh	GLP-1R inv ag	Gal4-VP16 FLuc	GLP-1R agonist
Cc1cccc2cc(CN(CCCO)C(=O)Nc3cccc(Cl)c3)c(=O)[nH]c12	-12%	19%	11µM*	6%	6%
O=C(N/N=C/c1ccccn1)c1ccc(Cl)cc1	?	1.4µM*	?	2.5µM*	-2%
CCOC(=O)C1=C(C)NC(=S)N(C=O)C1c1ccccc1 (configuration not stated)	-7%	11µM*	-11%	?	6%
Cc1ccc(/C=N/NC(=O)Cc2ccc(O)cc2)s1	0%	4%	32%	6%	-8%
O=C(NC(=S)Nc1ccccc1N1CCOCC1)c1ccc(-c2cc(Cl)ccc2Cl)o1	-4%	0.89µM*	2%	2.5µM*	0%
OC1c2ccccc2N=C2CCCN21 (configuration not stated)	.	17%	.	7%	.
CCCCCCCCN=C(N)c1ccc(C(=O)OCC2CCCCC2)cc1	.	7.9µM*	.	2%	.
Cc1ccc(Cn2c(=N)n(CC(=O)c3ccccc3)c3ccccc32)cc1	?	13µM*	?	14µM*	20%
CCOc1ccc(NC(=O)CCCCn2c(=O)[nH]c3ccsc3c2=O)cc1	-11%	18%	-10%	-8%	9%
Cc1sc2nc(CN(C(=O)c3cccs3)C3CCCC3)[nH]c(=O)c2c1C	?	11µM*	?	?	-4%
O=C(CCCn1c(=S)[nH]c2ccsc2c1=O)Nc1ccc2c(c1)OCCO2	16%	11µM*	-29%	?	6%
COc1cnc(-c2ccccn2)nc1Oc1ccc(Cl)cc1	?	3.5µM*	0%	8.9µM*	13%
COc1cccc(-n2nnnc2S(C)(=O)=O)c1	-15%	3.2µM*	?	5µM*	-5%
Cn1nc(-c2ccc(Cl)cc2)c2cc(C(=O)N3CCN(c4ccccc4)CC3)sc21	-18%	1%	-10%	8%	14%
CNC(=S)N/N=C/c1ccc(-c2ccc(C(=O)O)cc2)o1	-9%	4µM*	-32%	-26%	-2%
O=C1C(Cl)=C(NC(=O)c2ccccc2)C(=O)C(Cl)=C1NC(=O)c1ccccc1	?	7.1µM*	?	?	-2%
CCN(CCCNC(=O)c1nn(-c2ccc(OC)cc2)c(=O)c2c1c1ccccc1n2C)c1ccccc1	-3%	.	10%	.	.
CC(O)COC(C)(C)C (configuration not stated)	.	3%	.	-18%	.
CSc1nnc(NC(=O)c2ccc3c(c2)OCO3)s1	-1%	2.5µM*	?	4.5µM*	-4%
